# SRC3 TRFRET art – flags TR-FRET format artefacts in PPARgamma SRC-3 recruitment agonist screen | TR-FRET ratio at 8 µM | 0.39% of 99,000 active | TR-FRET artefact counter-screen, PPARgamma/SRC-3 format; stronger effect = higher value | AID 1048
# SRC1 TRFRET art – flags TR-FRET format artefacts in PPARgamma SRC-1 recruitment agonist screen | TR-FRET detection artefact counter-screen, emission ratio; stronger effect = higher value | AID 1051 | 0.34% of 99,000 active | TR-FRET ratio at 8 µM; in the data active = TR-FRET ratio above about 2300
# PPARg SRC-3 ag – agonists of human PPARgamma SRC-3 coactivator recruitment; P37231; biochemical PPARgamma/SRC-3 coactivator recruitment assay; activation, % at 8 µM; 0.26% of 200,000 active; in the data active = activation above about 23%;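 also: 0% = DMSO and 100% = reference agonist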
# Target sequence (P37231 whole entry, looked up): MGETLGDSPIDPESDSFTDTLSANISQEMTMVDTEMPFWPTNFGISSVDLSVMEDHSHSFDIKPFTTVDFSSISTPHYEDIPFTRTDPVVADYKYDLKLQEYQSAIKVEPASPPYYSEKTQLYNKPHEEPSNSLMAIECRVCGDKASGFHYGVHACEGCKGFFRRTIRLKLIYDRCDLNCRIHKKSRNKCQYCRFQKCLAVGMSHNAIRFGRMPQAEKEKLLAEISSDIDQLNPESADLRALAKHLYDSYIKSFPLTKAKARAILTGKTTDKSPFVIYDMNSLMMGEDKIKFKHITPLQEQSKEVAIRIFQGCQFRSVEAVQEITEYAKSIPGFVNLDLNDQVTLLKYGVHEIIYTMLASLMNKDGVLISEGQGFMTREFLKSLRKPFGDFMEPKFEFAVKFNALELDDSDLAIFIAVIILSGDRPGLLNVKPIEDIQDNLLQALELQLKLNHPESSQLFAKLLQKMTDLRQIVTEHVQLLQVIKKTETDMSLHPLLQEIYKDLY
# SRC2 TRFRET art – counter-screen for PPARgamma SRC-2 recruitment agonists: TR-FRET artefact; stronger effect = higher value; 0.4% of 200,000 active; TR-FRET ratio at 8 µM
# PPARg SRC-1 ag – PPARgamma-driven SRC-1 recruitment agonism | P37231 | PPARgamma-SRC-1 coactivator recruitment biochemical assay | activation, % at 8 µM | 0.41% of 200,000 active | AID 631; in the data active = activation above about 19%;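 also: 0% = DMSO and 100% = reference agonist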
# PPARg SRC-2 ag – promotes SRC-2 coactivator recruitment by human PPARgamma. P37231. PPARgamma LBD-SRC-2 recruitment, biochemical. activation, % at 8 µM. 0.34% of 200,000 active; in the data active = activation above about 22%;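 also: 0% = vehicle and 100% = reference agonist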
# Numbers without * were called inactive; x = no result shown. An excerpt weighted towards active compounds, which were near 0.9% of everything screened. Rule as the data show it, unless noted: active = TR-FRET ratio above about 2000; inactive = the rest.
SMILES,SRC3 TRFRET art,SRC1 TRFRET art,PPARg SRC-3 ag,SRC2 TRFRET art,PPARg SRC-1 ag,PPARg SRC-2 ag
CCOc1cc(/C=N/Nc2nc(-c3cccc(S(=O)(=O)N4CCCC4)c3)cs2)ccc1O,1631,1689,-2,1479,4,-1
COc1ccc(C(=O)COC(=O)[C@H](C)Nc2ccc(C(F)(F)F)cc2[N+](=O)[O-])c(OC)c1,x,x,0,1424,4,-3
CCn1c2ccccc2c2cc(NC(=O)C(=O)N3CCOCC3)ccc21,1524,1737,6,1437,0,4
COc1ccccc1C(=O)NCC(=O)OCC(=O)c1ccc2c(c1)-c1ccccc1C2,2088*,1947,8,1874,4,16
N#Cc1ccccc1NC(=O)c1ccccc1OCC(=O)Nc1ccc2c(c1)oc1ccccc12,x,x,5,2662*,3,13
Cn1c(=O)c(C(=O)NC2CCCCCCC2)c(O)c2ccccc21,1661,3217*,-2,1608,50*,8
Cc1cccc(N2C(S)=C(C#N)C(=O)NC2c2ccco2)c1 (configuration not stated),1528,1809,5,1620,11,8
Cc1cc(NC(=O)CSc2ccc(-c3nc4cc(C)c(C)cc4[nH]3)cn2)no1,x,x,-16,1545,2,-9
CCCCSc1nc(C)nc2c1c(=O)n(C)c(=O)n2C,x,x,-1,1678,2,10
COCCNc1oc(-c2cccs2)nc1S(=O)(=O)c1ccc(C)cc1,1609,1747,5,1626,4,-4
O=C(Nc1nnc(C(F)(F)F)s1)c1ccc(Br)s1,2443*,2300,14,2104*,18,21
CCC1CCCCN1C(=O)CSc1nc(N)cc(N)n1 (configuration not stated),1654,1816,1,1990*,0,0
Cc1ccccc1NC(=S)N(CCN1CCCCC1)Cc1ccco1,1622,2157,3,2001*,5,4
Cc1ccc(C)c(S(=O)(=O)Nc2ccc(C(=O)NCCc3ccccn3)cc2)c1,1535,1688,2,1738,1,-14
COC(=O)c1ccccc1NC(=O)c1cc(-c2ccc(O)cc2)on1,x,x,6,1632,35*,3
CC(C)=NNc1nc2sc3c(c2c(=O)[nH]1)CC(C)(C)OC3,1443,1846,-1,1489,0,6
Cc1onc(-c2c(F)cccc2Cl)c1C(=O)N1C=CC(C(F)(F)F)=NCC1,x,x,17,2038*,8,5
COc1ccc(C(=O)C2CCCN(C(=O)c3cc(C)nc(C)n3)C2)cc1OC (configuration not stated),1481,1891,5,1441,2,2
N#Cc1cc(C(=O)c2ccccc2OCC(=O)Nc2ccccc2Cl)cn(C2CCCCC2)c1=O,2092*,1593,1,1657,4,11
Cn1c(/C(C#N)=C(\O)COc2ccc3ccccc3c2)nc2ccccc21,1562,1718,-1,2360*,-3,32*
Cc1nc(SCC(=O)Nc2ccc3c(c2)OCCO3)c2oc3ccccc3c2n1,x,x,12,1540,8,16
CC(C)=NNc1nc2c(c(=O)n(C)c(=O)n2C)n1CCc1ccccc1,1602,1791,7,1525,5,7
COc1cccc(-c2csc(N3CCN(C(=S)Nc4cccc(Cl)c4)CC3)n2)c1,x,x,14,2562*,5,9
CC(C)C[C@H](NC(=O)OC(C)(C)C)c1nnc(SCc2cccc(F)c2)o1,x,x,6,1571,15,0
Cn1ncc([N+](=O)[O-])c1C(=O)N/N=C/c1ccc(F)cc1,1850,1712,4,1691,21*,8
SMILES,SRC3 TRFRET art,SRC1 TRFRET art,PPARg SRC-3 ag,SRC2 TRFRET art,PPARg SRC-1 ag,PPARg SRC-2 ag
Cc1c(C(=O)OC(C)C)sc(N)c1C(=O)OC(C)C,1713,1887,-1,1500,-2,4
O=C(c1cc(COc2ccc(F)cc2Cl)on1)N1CCCC(OCc2cccnc2)C1 (configuration not stated),1623,1769,4,2120*,4,40*
c1ccc2[nH]c3cc4ncnc4cc3nc2c1,1699,1830,15,1543,22*,8
CCn1c(SCc2c(F)cccc2Cl)nnc1-c1ccco1,x,x,-11,1377,-4,1
COc1cc(OC)cc(-c2cc3nc(C)cc(N4CCN(C(=O)c5ccco5)CC4)n3n2)c1,x,x,13,1447,6,0
O=C(CCCCCn1c(=S)[nH]c2cc3c(cc2c1=O)OCO3)N1CCN(Cc2ccccc2)CC1,x,x,11,1588,5,12
Clc1ccc(-c2ccc(C=Nc3ccc(N4CCOCC4)cc3)o2)c(Cl)c1,1761,2177,2,2149*,7,13
CCN(CC)CCCNC(=O)c1ccc2c(SCC(=O)O)c3c(nc2c1)CCC3,1780,1924,5,1661,9,23*
COc1cccc(OCc2nc3c4cnn(-c5ccccc5)c4ncn3n2)c1,x,x,7,1589,10,3
Cn1c(SCC(=O)N2CCCC2=O)nnc1-c1ccccc1F,1413,1629,1,1624,8,7
Cn1c(=O)cc(SCC(=O)NCC2COc3ccccc3O2)c2ccccc21 (configuration not stated),x,x,12,1878,4,15
COc1cc(-c2nc3ccccn3c2/N=C/c2cccc(OC)c2O)ccc1O,1752,2128,8,2175*,7,17
CCOC(=O)CSc1c(-c2ccc(Cl)cc2)[nH]c2ccccc12,2441*,2190,12,1904,14,15
Cc1ccc(-n2c(-c3nn(C)cc3Cl)n[nH]c2=S)cc1,1528,1918,8,1643,4,6
O=C(c1cc(-c2ccccn2)nc2c(Cl)cccc12)N1CCN(C(=O)C2CCCO2)CC1 (configuration not stated),x,x,0,1733,5,1
Cc1ccc(NC(=O)CN(C)C(=O)c2ccc(S(=O)(=O)N(C)c3ccccc3)cc2)cc1,1810,1725,5,1577,6,3
O=c1[nH]c(SCc2ccc(Cl)cc2)nc2ccsc12,1716,2154,0,1567,6,10
CC(=O)c1ccc(-n2c(SCC(=O)c3c[nH]c4ccccc34)nc3ccccc3c2=O)cc1,2096*,2168,5,1706,4,11
COc1cccc(N/C(N)=N/c2nc(CSc3ccccn3)cc(=O)[nH]2)c1,1524,1915,3,1675,6,1
O=C(O)c1cc(-c2ccco2)nc2ccc(Br)cc12,2104*,2318*,16,2007*,18,22
COc1cc(NC(C)=O)ccc1-c1cc2ccccc2oc1=O,1621,1840,1,1672,16,12
CC12CCC(C(=O)Nc3cc(Cl)ccc3Cl)(C/C1=N\O)C2(C)C (configuration not stated),x,x,-2,1507,6,-4
O=C(c1cn(-c2ccccc2)nc1-c1cccs1)N1CCN(c2ccc(F)cc2)CC1,x,x,12,2165*,12,3
CCOC(=O)c1c(NC(=O)CSc2c[nH]c3ccccc23)sc2c1CCCC2,4458*,1766,1,1640,-5,-14
O=S(=O)(c1ccc(Cl)cc1)N1CCCC1c1nc(-c2ccc(Cl)cc2)no1 (configuration not stated),x,x,11,1734,5,3
CN1c2ccsc2/C(=N/NC(=O)c2c(F)cccc2F)CS1(=O)=O,x,x,0,1571,7,13

# From PubChem
